Consider 14 molecules from PubChem BioAssay (NCI).

Structures are written as SMILES. Compounds without any hit were thinned out: in the full panel of roughly 83,000, 20% have a hit.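 Note: values are percent growth. 100 is the growth of untreated cells, values between 100 and 0 indicate rising inhibition; between -100 and 0 indicates cell death.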 Unmarked numbers belong to inactive results. The source made the active and inactive calls. The calls were made as follows: active = growth percent below 10; inactive = the rest.

Some test systems named below: HT29 colon; SNB-75 CNS; SNB-19 CNS; U251 CNS; PC-3 prostate; SK-MEL-5 melanoma; UACC-62 melanoma; LOX IMVI melanoma; SK-MEL-28 melanoma; SK-MEL-2 melanoma.
Common to all, as to assay: NCI-60 one-dose screen, 48 h (100 = growth as untreated, 0 = no growth, -100 = all killed)
Holding throughout (settings): 10 µM unless noted

Regarding `COC(=O)[C@]1(C(C)C)N[C@H](c2cn(-c3ccccc3)nc2-c2ccccc2)[C@@H]2C(=O)N(c3ccc(Cl)cc3)C(=O)[C@@H]21`, the growth in the assay on HT29 colon is 98.1%; with SNB-75 CNS, 86.1%; with SNB-19 CNS it was 99.1%; in the assay with U251 CNS, 97.4%; with PC-3 prostate it was 89.9%; in the assay on SK-MEL-5 melanoma, 101%. Besides, the growth is 101% in the assay on UACC-62 melanoma, 92.1% in the assay with LOX IMVI melanoma, 114% in the assay with SK-MEL-28 melanoma and 86.9% in the assay with SK-MEL-2 melanoma.

Regarding `NC(N)=N/N=C(/c1ccccc1)c1ccc(Cl)cc1`, the growth is 25.6% with HT29 colon; 56.1% in the assay with SNB-75 CNS; 63.8% in the assay with SNB-19 CNS; 70.8% with U251 CNS; 72.8% with PC-3 prostate; 56.8% in the assay with SK-MEL-5 melanoma. The growth in the assay with UACC-62 melanoma is 74.4%; in the assay on LOX IMVI melanoma it was 74.4%; with SK-MEL-28 melanoma, 53.9%; in the assay on SK-MEL-2 melanoma, 118%.

Turning to `c1ccc(-n2nnnc2-c2cccc3ccccc23)cc1`, the growth was -1.01% (active) in the assay with HT29 colon; -7.18% (active) with SNB-75 CNS; 36.7% in the assay on SNB-19 CNS; 19.5% in the assay with U251 CNS; 5.09% (active) in the assay on PC-3 prostate; 22.2% with SK-MEL-5 melanoma. Further, the growth with UACC-62 melanoma was 31.6%; in the assay on LOX IMVI melanoma, 18.6%; in the assay on SK-MEL-28 melanoma it was 56.5%; in the assay on SK-MEL-2 melanoma it was 23.8%.

Regarding `NC(=O)NN=C(C1CC1)C1CC1`, the growth in the assay on HT29 colon was 103%; in the assay with SNB-75 CNS it was 92.6%; in the assay on SNB-19 CNS, 106%; with U251 CNS, 98.4%; in the assay on PC-3 prostate it was 112%; in the assay with SK-MEL-5 melanoma, 111%. Further, the growth with UACC-62 melanoma is 110%; in the assay with LOX IMVI melanoma, 95.9%; in the assay on SK-MEL-28 melanoma it was 116%; with SK-MEL-2 melanoma it was 110%.

In the case of `Clc1ccc(-n2cnc3c(Cl)ncnc32)cc1Cl`, the growth in the assay with HT29 colon was 74.8%; in the assay on SNB-75 CNS, 99.5%; with SNB-19 CNS it was 91.5%; with U251 CNS it was 78.2%; with PC-3 prostate, 110%; in the assay with SK-MEL-5 melanoma it was 103%. Besides, the growth with UACC-62 melanoma was 85.4%; with LOX IMVI melanoma, 36.6%; with SK-MEL-28 melanoma, 64.1%; in the assay on SK-MEL-2 melanoma, 89.7%.

As to `CC(=O)Nc1ccc2c(c1)Cc1c(F)c(F)c(F)c(F)c1-2`, the growth in the assay on HT29 colon is 97.1%; with SNB-75 CNS it was 44%; in the assay with SNB-19 CNS, 90.3%; with U251 CNS it was 78.8%; with PC-3 prostate, 81.9%; with SK-MEL-5 melanoma, 84.7%. The growth in the assay on UACC-62 melanoma is 77.4%; with LOX IMVI melanoma, 80.3%; in the assay with SK-MEL-28 melanoma, 102%; in the assay with SK-MEL-2 melanoma it was -27.7% (active).

Consider `O=NC1CC=CCC1c1ccccc1` (stereo not given), for which the growth in the assay with HT29 colon was 100%; in the assay with SNB-75 CNS, 93.5%; in the assay with SNB-19 CNS, 109%; with U251 CNS, 105%; with PC-3 prostate, 94%; with SK-MEL-5 melanoma, 108%. Moreover, the growth is 100% with UACC-62 melanoma, 104% in the assay on LOX IMVI melanoma, 114% in the assay with SK-MEL-28 melanoma and 108% in the assay with SK-MEL-2 melanoma.

As to `Nc1cc(Cl)c(S(N)(=O)=O)cc1S(N)(=O)=O`, the growth with HT29 colon was 122%; in the assay on SNB-75 CNS, 86.7%; in the assay with SNB-19 CNS it was 113%; with U251 CNS, 100%; in the assay with PC-3 prostate, 106%; in the assay on SK-MEL-5 melanoma, 102%. For the same molecule, the growth with UACC-62 melanoma is 101%; in the assay with LOX IMVI melanoma it was 101%; in the assay on SK-MEL-28 melanoma it was 121%; in the assay with SK-MEL-2 melanoma, -16.2% (active).

For the molecule `CN(C)c1nc(N)nc(Cn2c(-c3nonc3N)nc3ccccc32)n1`, the growth with HT29 colon was 72.9%; with SNB-75 CNS, 56.4%; in the assay with SNB-19 CNS, 91.8%; in the assay with U251 CNS, 90.1%; in the assay on PC-3 prostate it was 82.6%; in the assay on SK-MEL-5 melanoma, 86.9%. Besides, the growth in the assay on UACC-62 melanoma is 73%; in the assay with LOX IMVI melanoma, 76.6%; in the assay on SK-MEL-28 melanoma, 82%; with SK-MEL-2 melanoma, 90.5%.

In the case of `C=C1c2c(C)nn(-c3ccc(C#CCOC4OC(CO)C(O)C(O)C4O)cc3)c2N(C)C23C[C@H]1C1(C)c4c(C)nn(-c5ccc(C#CCOC6OC(CO)C(O)C(O)C6O)cc5)c4N(C)C(C)(C[C@H]12)C3` (stereo not given in full), the growth was 8.04% (active) with HT29 colon; 6.04% (active) in the assay with SNB-75 CNS; 2.15% (active) in the assay with SNB-19 CNS; -35% (active) with U251 CNS; -26.1% (active) with PC-3 prostate; -74.7% (active) in the assay with SK-MEL-5 melanoma. Besides, the growth in the assay with UACC-62 melanoma is -36.7% (active); in the assay with LOX IMVI melanoma, -42.4% (active); in the assay with SK-MEL-28 melanoma it was 5.91% (active); in the assay on SK-MEL-2 melanoma, -43.5% (active).

For `CN(C(=O)c1ccccc1)N(C)C(=O)c1ccccc1`, the growth with HT29 colon is 93.4%; in the assay on SNB-75 CNS it was 105%; in the assay on SNB-19 CNS, 101%; in the assay on U251 CNS it was 108%; in the assay on PC-3 prostate, 91.6%; with SK-MEL-5 melanoma it was 108%. Further, the growth in the assay on UACC-62 melanoma was 102%; in the assay on LOX IMVI melanoma it was 106%; in the assay with SK-MEL-28 melanoma, 110%; with SK-MEL-2 melanoma, 106%.

As to `O=C(Nc1ccc(OCc2nnc(-c3ccccc3)o2)c(F)c1)Nc1ccc(Cl)c(C(F)(F)F)c1`, the growth in the assay on HT29 colon is 9.92% (active); in the assay on SNB-75 CNS it was 40.2%; in the assay with SNB-19 CNS, 29.9%; in the assay on U251 CNS, 7.14% (active); in the assay with PC-3 prostate it was -16.2% (active); in the assay with SK-MEL-5 melanoma it was 4.6% (active). Further, the growth in the assay with UACC-62 melanoma is 27.4%; in the assay on LOX IMVI melanoma, 7.41% (active); in the assay with SK-MEL-28 melanoma, 49.2%; with SK-MEL-2 melanoma, 16.2%.

For the molecule `CCN(CC)c1ccc(N=Nc2cc(Cl)ccc2Cl)c(NC(=O)CCC(=O)O)c1`, the growth in the assay on HT29 colon was 111%; in the assay with SNB-75 CNS, 91.1%; in the assay on SNB-19 CNS it was 110%; with U251 CNS it was 94.7%; with PC-3 prostate, 90.1%; in the assay with SK-MEL-5 melanoma it was 103%. In addition, the growth with UACC-62 melanoma was 101%; in the assay on LOX IMVI melanoma, 99.1%; in the assay with SK-MEL-28 melanoma, 120%; in the assay on SK-MEL-2 melanoma, 118%.

In the case of `Cc1ccc(NC(=O)CSc2nnc3n(Cc4ccccc4)c(=O)c4c(C)c(C(N)=O)sc4n23)cc1`, the growth is 35% in the assay on HT29 colon; -46.4% (active) in the assay on SNB-75 CNS; 68.6% with SNB-19 CNS; 38.3% with U251 CNS; 81.5% with PC-3 prostate; 77.1% with SK-MEL-5 melanoma. Moreover, the growth in the assay on UACC-62 melanoma was 55.8%; in the assay on LOX IMVI melanoma it was 59.9%; in the assay on SK-MEL-28 melanoma, 13.9%; in the assay with SK-MEL-2 melanoma, 44.4%.
